# ± gives the standard deviation of the averaged measurements. Over roughly 33,000 sequences, “E-score (rank enrichment, -0.5 to 0.5)” has its median near -0.0043; the highest 2% begin near 0.24. The sample as a whole holds a higher share of the highest values than the screen did.
# Test system: 2Sp-muMax20 (muMax20 with two 2,6-bis(methyl)pyridine Cys staples)
# Test: PBM 8-mer E-score (E-score (rank enrichment, -0.5 to 0.5)); higher = stronger preferential binding
# Protocol: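 Protein binding microarray (universal PBM chip covering all 10-mers in fixed probe flanks) with chemically synthesized human Max(13-93) bHLH-LZ analogs (not full-length Max) bearing noncanonical residues (hArg, Tha, Aib, Nle at 65) and aromatic Cys staples. Read-out per 8-mer (and its reverse complement): E-score (rank-based enrichment, -0.5 to 0.5) and Z-score of median probe intensity.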
row,Sequence,PBM 8-mer E-score
1,ATGTATAA,0.277 ± 0.046
2,CAAATTTC,0.236 ± 0.031
3,AGCGCCAC,-0.0643 ± 0.017
4,ATGCATCA,0.347 ± 0.046
5,CGATGTGA,0.0746 ± 0.018
6,ATTAATAG,0.197 ± 0.079
7,AGCACATG,0.263 ± 0.026
8,CACAATAA,0.0537 ± 0.028
9,CACGCTCA,0.0559 ± 0.045
10,GATGTGAA,0.177 ± 0.043
11,ATTTTATA,0.264 ± 0.03
12,TACCTCGA,-0.079 ± 0.12
13,CCACGTGC,0.431 ± 0.00066
14,CTTGACGA,0.00312 ± 0.0077
15,GCATAAGA,0.0752 ± 0.0016
16,GATACGCA,0.0806 ± 0.032
17,ATATTACA,0.157 ± 0.058
18,ACCCCGCT,-0.0295 ± 0.018
19,ACATTATA,0.282 ± 0.0059
20,CGCCTCCC,0.00831 ± 0.026
21,AACGTGGG,0.1 ± 0.047
22,CGTGGGGA,0.1018 ± 0.00016
23,TGCCCCCA,-0.0389 ± 0.018
24,CTTGTATA,0.17 ± 0.0046
25,AAAGGCCG,0.281

row,Sequence,PBM 8-mer E-score
1,AAATGTAG,0.134 ± 0.1
2,CGCATACA,0.0225 ± 0.14
3,AAAAAGCC,0.0819 ± 0.062
4,CCCACTTA,0.236 ± 0.023
5,CATATTTA,0.228 ± 0.01
6,ACGTGGCA,0.217 ± 0.094
7,CTAATTAG,-0.0106 ± 0.077
8,GTACTAAC,0.127 ± 0.038
9,CCACGTGG,0.455 ± 0.021
10,TCCTTTAA,0.0188 ± 0.023
11,CGGAATAC,-0.144 ± 0.035
12,CGGTATCA,-0.1599 ± 0.00081
13,ACACTATA,0.0551 ± 0.059
14,CCCCCCTA,-0.112 ± 0.073
15,ATGAGCAG,0.0835 ± 0.083
16,ATATTAAT,0.318 ± 0.08
17,CCTTATTA,0.28 ± 0.003
18,ACACATGT,0.326 ± 0.044
19,AAGCATGT,0.208 ± 0.059
20,CTATTTAA,-0.0484 ± 0.012
21,AGCGTGTG,0.146 ± 0.035
22,CACATCTG,-0.0474 ± 0.049
23,GAACGTGA,-0.0484 ± 0.032
24,CTCATTAC,0.197 ± 0.087
25,TAAACGAA,0.143 ± 0.00096

row,Sequence,PBM 8-mer E-score
1,ATTGCAAC,0.0277 ± 0.07
2,GATCATGA,0.139 ± 0.016
3,AGATTGCA,0.0232 ± 0.053
4,AACGTGAC,0.147 ± 0.045
5,CACGCCCG,0.0249 ± 0.038
6,GGTTGCAA,0.0477 ± 0.016
7,ATATCAGG,0.239 ± 0.032
8,CGAGGCTC,-0.224 ± 0.035
9,CCCAATTC,0.246 ± 0.083
10,AAACAGAC,0.143 ± 0.097
11,GCATGCGA,0.3 ± 0.012
12,ACGTCGCA,-0.0865 ± 0.15
13,CACATGTG,0.4178 ± 0.00081
14,AATTGCCG,-0.00487 ± 0.03
15,CTATTAAA,0.141 ± 0.053
16,TACTTCAA,0.243 ± 0.013
17,TTATAAAA,0.272 ± 0.021
18,AGACTCAA,-0.111 ± 0.022
19,ACCGGCAT,-0.121 ± 0.029
20,ACACGCGA,0.211 ± 0.037
21,CTGAAGGC,-0.247 ± 0.05
22,GTTTAATA,0.203 ± 0.062
23,AAAATATG,0.114 ± 0.021
24,ACGTTATA,0.204 ± 0.072
25,CCCACTTC,0.00615 ± 0.027

row,Sequence,PBM 8-mer E-score
1,ACTCCCCC,-0.187 ± 0.021
2,AACATAAC,0.278 ± 0.052
3,CACGGCGA,-0.0774 ± 0.0095
4,ATGCTTTA,0.138 ± 0.081
5,AAGGCGTG,-0.0484 ± 0.012
6,ATTTGTTC,0.106 ± 0.018
7,ATATATCC,0.285 ± 0.096
8,ACATAATC,0.109 ± 0.04
9,CATGAACA,-0.0306 ± 0.058
10,ACGCACGA,0.0583 ± 0.035
11,GTGTGATA,0.15 ± 0.061
12,TATGAATA,0.169 ± 0.078
13,AGATGTGC,0.0607 ± 0.028
14,AATACCTA,0.244 ± 0.03
15,AGTTGCAG,0.122 ± 0.058
16,ATAAAAAA,0.202 ± 0.038
17,AAGCTTAA,-0.0812 ± 0.033
18,ACAACGGA,-0.0195 ± 0.029
19,ACATATAT,0.309 ± 0.061
20,CAAAAGGC,0.0445 ± 0.053
21,GCCCGGGC,-0.296 ± 0.055
22,AGGGTGGA,-0.0107 ± 0.009
23,ATACGCAG,0.0458 ± 0.043
24,CGCGTGAG,0.219 ± 0.012
25,ACCTCTGC,-0.0962 ± 0.11

row,Sequence,PBM 8-mer E-score
1,ACGAAAAG,0.0249 ± 0.0051
2,CATGTGGC,0.173 ± 0.13
3,GAGCCGAA,-0.123 ± 0.12
4,CCTCTTAG,-0.00532 ± 0.11
5,TCAGGGGA,0.143 ± 0.019
6,AGCATGAT,0.131 ± 0.051
7,GGTTCTAA,-0.026 ± 0.026
8,AGATGTTG,-0.146 ± 0.015
9,CTGGTGTA,-0.00226 ± 0.005
10,CATGTTTC,0.0659 ± 0.0045
11,GCCACCCC,-0.0325 ± 0.055
12,TATTATAA,0.244 ± 0.079
13,ACCCCAAG,0.167 ± 0.067
14,CCATGGGG,-0.0568 ± 0.073
15,CCCCATAA,0.254 ± 0.037
16,GTGGTCGA,0.0711 ± 0.071
17,CAGCCCCC,-0.165 ± 0.099
18,GCACGTCC,-0.107 ± 0.035
19,GCCACGGC,-0.219 ± 0.036
20,ACCGGTCC,-0.324 ± 0.028
21,TCTGAAAA,-0.037 ± 0.13
22,CGTGGGTA,0.0577 ± 0.045
23,ACGTGCAA,0.212 ± 0.029
24,GTACTGAA,0.149 ± 0.041
25,GAATATTA,0.22 ± 0.026

row,Sequence,PBM 8-mer E-score
1,AAGGGGCT,0.271 ± 0.019
2,CTTGCGCA,0.266 ± 0.0099
3,AATATTAC,0.294 ± 0.0036
4,GCAACGGC,-0.147 ± 0.018
5,GATGCCGA,-0.0813 ± 0.081
6,GACGTGAA,-0.25 ± 0.025
7,CGTATACC,-0.132 ± 0.077
8,ATAATGTC,0.0928 ± 0.013
9,AAATATTG,0.075 ± 0.0023
10,CATGATTA,0.24 ± 0.025
11,CGCGCGTC,0.28 ± 0.0065
12,ATATAAAT,0.251 ± 0.037
13,ATAAAAAG,0.315 ± 0.0042
14,CGCATGCC,0.189 ± 0.053
15,ATCACATA,0.187 ± 0.0085
16,TAGGATAA,0.0706 ± 0.063
17,TAAATAAA,0.129 ± 0.012
18,CTAGAGTC,-0.122 ± 0.025
19,AAAAATAT,0.244 ± 0.024
20,AATCAGCT,0.279 ± 0.013
21,AATTAATG,0.215 ± 0.028
22,AAATTGAT,0.113 ± 0.046
23,ATCTACTG,0.0117 ± 0.033
24,GAAAGTCA,-0.0504 ± 0.065
25,CTATATGA,0.145 ± 0.07

row,Sequence,PBM 8-mer E-score
1,CGCTATAG,0.0363 ± 0.071
2,ACATATAG,0.174 ± 0.031
3,CCTTGACG,-0.0891 ± 0.0072
4,TGGGGGAA,0.0001 ± 0.016
5,CGCGCGCG,0.2 ± 0.077
6,CGGTGAAC,0.0144 ± 0.098
7,AATAACTA,0.155 ± 0.038
8,GAGCTATC,0.0105 ± 0.011
9,AGGTGGAG,-0.0381 ± 0.055
10,CAGCATGA,0.131 ± 0.046
11,CTGCAATA,0.0295 ± 0.0051
12,CGCGAGGC,-0.0315 ± 0.0085
13,AACTATTA,0.169 ± 0.027
14,GATACAAA,0.084 ± 0.0085
15,ATATTATC,0.0885 ± 0.023
16,CCACACAC,0.0649 ± 0.082
17,CACATGAA,0.138 ± 0.035
18,CCCACCCG,0.29 ± 0.03
19,AGATTGTC,-0.0414 ± 0.0031
20,GACGCGCC,-0.0693 ± 0.078
21,CATGTGGA,0.16 ± 0.0062
22,CCTATCCA,-0.0745 ± 0.015

# — the supplement of paper PMC12636033
